# In PubChem BioAssay (NCI):
# This is part of a sample that, as a whole, favours compounds with a hit. Of some 83,000 tested, about 20% had one in any assay.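 Note: values are percent growth. 100 is the growth of untreated cells, values between 100 and 0 indicate rising inhibition; between -100 and 0 indicates cell death.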 Unmarked numbers belong to inactive results. The source made the active and inactive calls. Rule for the calls: active = growth percent below 10; inactive = the rest.
# System: NCI/ADR-RES ovarian
# Assay: NCI-60 one-dose screen, 48 h (100 = growth as untreated, 0 = no growth, -100 = all killed)
# Details: 10 µM unless noted
row,SMILES,growth
1,Cc1c(C)c([N+](=O)[O-])c(C)c([N+](=O)[O-])c1C,108%
2,COc1cc(NC(=O)CSc2nc3ccc(C)cc3c(=O)n2Cc2ccccc2)cc(OC)c1OC,66.3%
3,CSc1nc2sc3cccc(Cl)c3n2c(=N)c1C#N,103%
4,CCN(c1ccccc1)S(=O)(=O)c1cc([N+](=O)[O-])ccc1Cl,42.2%
5,COC(=O)c1ccc2c(c1)[n+](=O)c(C(C)=O)c(C(F)(F)F)n2[O-],-40.7% (active)
6,COc1cc(/C=C/C(=O)c2nc3cc(F)ccc3nc2C)cc(OC)c1OC,41.3%
7,Cc1nc2ccc(Cl)cn2c1-c1nnc(SCc2ccc([N+](=O)[O-])cc2)o1,36.1%
8,COc1ccc(/C=C/C(=O)Nc2cc(/C=C\c3cc(OC)c(OC)c(OC)c3)cc(OC)c2OC)cc1OC,-11.2% (active)
9,N#C/C(=C\c1cccc(C#N)c1)c1ccccc1,101%
10,C[C@H]1[C@H]2[C@H]3CC[C@@H]4[C@@]5(C)CC[C@H](O)C(C)(C)[C@@H]5CC[C@@]4(C)[C@]3(C)CC[C@]23CO[C@]1(C)[C@@H](C(=O)/C=C\c1ccco1)C3,95.3%
11,COc1cc2cc(Oc3cccc(NC(=O)Nc4cc(C(F)(F)F)cc(C(F)(F)F)c4)c3)c(C)nc2cc1OC,7.03% (active)
12,Cc1ncc(C(=O)Nc2ccc(CN3CCN(C)CC3)c(C(F)(F)F)c2)cc1C#Cc1cnc(N)cc1C#N,-46.8% (active)
13,Cc1ccc(-n2nc3c(c(C#N)c2=O)CC(c2ccccc2[N+](=O)[O-])C([N+](=O)[O-])=C3O)cc1 (stereo unspecified),99.8%
14,C#Cc1cccc(NC(=O)c2cccc(NC(=O)CCl)c2)c1,-11.5% [8.25 µM] (active)
15,N#CC1=C(N)Oc2c(ccc3ccccc23)C1c1ccccc1Cl (stereo unspecified),-0.548% (active)
16,O=C(CSc1nc2ccccc2[nH]1)NCc1ccccc1,102%
17,COc1ccc(-c2nc(S(=O)(=O)c3ccccc3)c(S(=O)CC(=O)N3CCC(C)CC3)o2)cc1 (stereo unspecified),59.7%

row,SMILES,growth
1,COc1cc(C2C3=C(COC3=O)N(CCO)c3cc4c(cc32)OCO4)cc(OC)c1OC (stereo unspecified),27.2%
2,N#Cc1c(-c2ccccc2)nc2c(c(-c3ccccc3)nn2-c2ccccc2)c1-c1ccc(O)cc1,70.5%
3,CC(=O)[C@H]1CCC/C=C/[C@@H]2C[C@H](O)C[C@H]2[C@H](O)/C=C/C(=O)O1,3.11% (active)
4,CC(C)(C)[Si](C)(C)OC1[C@@H](O[Si](C)(C)C(C)(C)C)[C@@H](CNC(=O)NC(=O)CCl)O[C@H]1n1cnc2c(NC(=O)Nc3ccccc3)ncnc21 (stereo partly specified),20.3%
5,COc1cc(CC(=O)n2ncc3ccc(N)cc32)cc(OC)c1OC,90.1%
6,Cc1cc2c(c(C)c1Cl)C(=O)/C(=C/c1ccc(O)c(O)c1)O2,104%
7,O=C1C=CC(=O)N1c1cccc(Cl)c1,98.3%
8,COC(=O)C(CC=O)C(=O)C(=O)Nc1cccc(C(F)(F)F)c1 (stereo unspecified),107%
9,CN(CCN(C)c1ccc(C(=N)N)cc1)c1ccc(C(=N)N)cc1,104%
10,O=C1/C=C/[C@@H](O)[C@@H]2C[C@@H](O)C[C@H]2/C=C/CCC[C@H](CCc2ccc3ncccc3c2)O1,2.87% (active)
11,C#Cc1cccc(NC(=O)Nc2cccc(NC(=O)CCl)c2)c1,-15.1% [8.25 µM] (active)
12,CCNc1nc2ccc(Nc3ccnc4cc(Cl)ccc34)cc2[nH]1,95.8%
13,N#CC(C(=O)/C(=N/NC(=O)c1ccccc1O)C(C#N)c1ccccc1)c1ccccc1 (stereo unspecified),44.5%
14,O=[N+]([O-])c1ccc(N=Nc2cc(S(=O)(=O)O)c3cccc(S(=O)(=O)O)c3c2O)cc1,104%
15,C=CCn1c(-c2ccc(-c3nc4ccc(C)cc4[nH]3)cc2)n[nH]c1=S,108%
16,COc1cc(/C=C\c2cc(OC)c(OC)c(OC)c2)cc(N)c1OC,69.7%

# System: T-47D breast
# Assay: as above
# Details: 10 µM unless noted
row,SMILES,growth
1,O=C(/C=C/c1c(-c2ccc(Cl)cc2)nn(-c2ccccc2)c1C(F)(F)F)c1ccc(Cl)cc1,64.8%
2,Cc1c(C)c([N+](=O)[O-])c(C)c([N+](=O)[O-])c1C,113%
3,CC(c1ccccc1)C(C(=O)c1ccccc1)c1ccccc1 (stereo unspecified),91.5%
4,COc1cc(NC(=O)CSc2nc3ccc(C)cc3c(=O)n2Cc2ccccc2)cc(OC)c1OC,22.8%
5,CSc1nc2sc3cccc(Cl)c3n2c(=N)c1C#N,83.9%
6,CCN(c1ccccc1)S(=O)(=O)c1cc([N+](=O)[O-])ccc1Cl,26.6%
7,COC1=CC(=O)c2ccccc2C1=O,59%
8,COC(=O)c1ccc2c(c1)[n+](=O)c(C(C)=O)c(C(F)(F)F)n2[O-],-73.6% (active)
9,COc1cc(/C=C/C(=O)c2nc3cc(F)ccc3nc2C)cc(OC)c1OC,48%
10,Cc1nc2ccc(Cl)cn2c1-c1nnc(SCc2ccc([N+](=O)[O-])cc2)o1,79.8%
11,COc1ccc(/C=C/C(=O)Nc2cc(/C=C\c3cc(OC)c(OC)c(OC)c3)cc(OC)c2OC)cc1OC,6.43% (active)
12,N#C/C(=C\c1cccc(C#N)c1)c1ccccc1,78.7%
13,C[C@H]1[C@H]2[C@H]3CC[C@@H]4[C@@]5(C)CC[C@H](O)C(C)(C)[C@@H]5CC[C@@]4(C)[C@]3(C)CC[C@]23CO[C@]1(C)[C@@H](C(=O)/C=C\c1ccco1)C3,84.8%
14,COc1cc2cc(Oc3cccc(NC(=O)Nc4cc(C(F)(F)F)cc(C(F)(F)F)c4)c3)c(C)nc2cc1OC,7.52% (active)
15,Cc1ncc(C(=O)Nc2ccc(CN3CCN(C)CC3)c(C(F)(F)F)c2)cc1C#Cc1cnc(N)cc1C#N,57.8%
16,Cc1ccc(-n2nc3c(c(C#N)c2=O)CC(c2ccccc2[N+](=O)[O-])C([N+](=O)[O-])=C3O)cc1 (stereo unspecified),65.5%
17,C#Cc1cccc(NC(=O)c2cccc(NC(=O)CCl)c2)c1,25% [8.25 µM]
18,N#CC1=C(N)Oc2c(ccc3ccccc23)C1c1ccccc1Cl (stereo unspecified),66.5%
19,O=C(CSc1nc2ccccc2[nH]1)NCc1ccccc1,92%

row,SMILES,growth
1,COc1ccc(-c2nc(S(=O)(=O)c3ccccc3)c(S(=O)CC(=O)N3CCC(C)CC3)o2)cc1 (stereo unspecified),15.6%
2,COc1cc(C2C3=C(COC3=O)N(CCO)c3cc4c(cc32)OCO4)cc(OC)c1OC (stereo unspecified),36.7%
3,N#Cc1c(-c2ccccc2)nc2c(c(-c3ccccc3)nn2-c2ccccc2)c1-c1ccc(O)cc1,35.3%
4,CC(=O)[C@H]1CCC/C=C/[C@@H]2C[C@H](O)C[C@H]2[C@H](O)/C=C/C(=O)O1,-12.2% (active)
5,O=C1/C=C/[C@@H](O)[C@@H]2C[C@@H](O)C[C@H]2/C=C/CCC[C@H](CCc2cccc3ccccc23)O1,1.52% (active)
6,CC(C)(C)[Si](C)(C)OC1[C@@H](O[Si](C)(C)C(C)(C)C)[C@@H](CNC(=O)NC(=O)CCl)O[C@H]1n1cnc2c(NC(=O)Nc3ccccc3)ncnc21 (stereo partly specified),-45.7% (active)
7,COc1cc(CC(=O)n2ncc3ccc(N)cc32)cc(OC)c1OC,76.2%
8,Cc1cc2c(c(C)c1Cl)C(=O)/C(=C/c1ccc(O)c(O)c1)O2,90.5%
9,O=C1C=CC(=O)N1c1cccc(Cl)c1,93.7%
10,COC(=O)C(CC=O)C(=O)C(=O)Nc1cccc(C(F)(F)F)c1 (stereo unspecified),77.4%
11,CN(CCN(C)c1ccc(C(=N)N)cc1)c1ccc(C(=N)N)cc1,163%
12,O=C1/C=C/[C@@H](O)[C@@H]2C[C@@H](O)C[C@H]2/C=C/CCC[C@H](CCc2ccc3ncccc3c2)O1,0.682% (active)
13,C#Cc1cccc(NC(=O)Nc2cccc(NC(=O)CCl)c2)c1,27.8% [8.25 µM]
14,CCNc1nc2ccc(Nc3ccnc4cc(Cl)ccc34)cc2[nH]1,100%
15,N#CC(C(=O)/C(=N/NC(=O)c1ccccc1O)C(C#N)c1ccccc1)c1ccccc1 (stereo unspecified),24.9%
16,O=[N+]([O-])c1ccc(N=Nc2cc(S(=O)(=O)O)c3cccc(S(=O)(=O)O)c3c2O)cc1,108%
17,C=CCn1c(-c2ccc(-c3nc4ccc(C)cc4[nH]3)cc2)n[nH]c1=S,97.5%
18,O=C1Nc2ccccc2/C1=C\c1c(-c2ccccc2)nc2ccccn12,38.1%
19,COc1cc(/C=C\c2cc(OC)c(OC)c(OC)c2)cc(N)c1OC,82.8%
